# Screens as filed in PubChem.
# The full list was thinned out, with hits kept by preference.
# NOMO-1 viab: NOMO-1 AML cell viability reduction, primary screen, STK33 inhibitor project, CellTiter-Glo luminescence. NOMO-1 AML viability, 72 h. inhibition, % (no concentration beside the values). hit rate 7.5% among 37,000. AID 2330, 2010; in the data active = inhibition above about 80%; inconclusive = no clear call, values can overlap the other calls
# MITF inhib: inhibitors of MITF, primary screen, MITF inhibitor project, cell-based, luminescence; inhibition, % (no concentration beside the values); TRPM1 promoter luciferase, 24 h; AID 2240, 2010; hit rate 0.28% among 37,000; in the data active = inhibition above about 85%; inconclusive = no clear call, values can overlap the other calls; inactive = below about 68%;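 note: human melanocyte line stably carrying TRPM1 promoter luciferase reporter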
# U2OS ROS induce: ROS inducers in U2OS cancer cells, primary screen, cell-based, H2DCF-DA fluorescence | U2OS ROS induction | ROS induction (% of piperlongumine), % at 10 µM | hit rate 2% among 46,000 | AID 624156, 2012; in the data active = ROS induction above about 79%, passing the limit was not always enough; inconclusive = no clear call, values can overlap the other calls;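 note: 0% = DMSO vehicle median and 100% = reference compound median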
# YB-1 expression: inhibitors of YB-1 gene expression, primary screen, cell-based, fluorescence. hit rate 0.37% among 30,000. delta delta Cp (YB-1 minus CDIP) (test concentration not listed). U2OS, qRT-PCR YB-1 vs CDIP delta delta Cp, 16 h; hits give high values; zero = DMSO, each unit about twofold;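 active = delta delta Cp rounded down to an integer at or above 3, about 3 SD of DMSO wells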;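 note: higher means less YB-1 transcript or more CDIP transcript relative to DMSO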
# PD-1 reverse act: activators reversing PD-1 mediated T-cell inhibition, primary screen, luminescence, primary human CD4 T cells, PD-L1 beads; CellTiter-Glo 96 h; activation, % (test concentration not listed); 29,000 tested, under 10 active; call rule not given here;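 note: 0% = median vehicle wells and 100% = positive control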
# Starred values were filed as active, the others as inactive; ? = inconclusive; . = no result shown.
SMILES,NOMO-1 viab,MITF inhib,U2OS ROS induce,YB-1 expression,PD-1 reverse act
O=C(CC1(O)C(=O)N(Cc2cccc3ccccc23)c2ccccc21)c1ccccn1 (configuration not stated),111.5*,35.6,46.0,.,-7.4
C[C@@H]1CN([C@H](C)CO)C(=O)c2cc(NC(=O)Nc3cccc4ccccc34)ccc2O[C@@H]1CN(C)Cc1ccc(Cl)c(Cl)c1,100.6*,26.6,-1.7,0.16,-5.4
COc1ccc(S(=O)(=O)Nc2cccc3c2O[C@@H](CN(C)C(=O)Nc2ccc(F)cc2)[C@@H](C)CN([C@H](C)CO)C3=O)cc1,110.6*,14.1,-6.7,0.271,-3.6
C[C@@H]1CN([C@H](C)CO)C(=O)Cc2cc(N(C)C)ccc2O[C@H]1CN(C)Cc1ccc(Oc2ccccc2)cc1,109.6*,5.8,54.5,0.253,-3.9
CCc1ccc2nc(N3CCC(C(=O)NCC4COc5ccccc5O4)CC3)sc2c1 (configuration not stated),.,.,-17.4,.,.
CCOc1ccc(/C=C2\SC(=Nc3cccc(C)c3C)NC2=O)cc1,.,.,1.0,.,.
O=C(Nc1ccc(-c2nc3cc(NC(=O)C4CCCCC4)ccc3o2)cc1)C1CCCCC1,99.0*,4.9,46.8,0.0334,0.1
C[C@@H]1CN([C@@H](C)CO)C(=O)Cc2cc(NC(=O)Nc3ccc(C(F)(F)F)cc3)ccc2O[C@@H]1CN(C)S(=O)(=O)c1cn(C)cn1,111.9*,2.1,-5.6,-0.37,-0.6
COc1c(O)cc2oc3cc(O)c(CC=C(C)C)c(O)c3c(=O)c2c1CC=C(C)C,97.9*,49.9,-12.3,0.861,-14.2
Oc1ccc(Br)cc1C=NCC12CCC3CC(CC(C3)C1)C2,89.6*,10.3,-11.3,-0.163,-0.8
C[C@@H]1CN([C@H](C)CO)C(=O)c2cc(NC(=O)Cc3cn(C)c4ccccc34)ccc2O[C@H]1CN(C)Cc1ccc(Cl)c(Cl)c1,?,47.0,22.8,0.4,0.2
S=C(CC(=S)N1CCOCC1)N1CCOCC1,85.7*,3.5,11.5,-0.103,0.7
Cc1ccc(S(=O)(=O)Nc2ccc3c(c2)C(=O)N([C@H](C)CO)C[C@H](C)[C@@H](CN(C)C(=O)Cc2ccccc2)OCCCC[C@@H](C)O3)cc1,4.3,1.6,16.4,-0.516,0.9
COc1ccc(S(=O)(=O)N(C)C[C@@H]2Oc3ccc(NC(=O)Nc4ccccc4)cc3CC(=O)N([C@@H](C)CO)C[C@@H]2C)cc1,20.6,18.4,111.5*,0.34,-1.1
N#C/C(=C\N1CCC(n2cccc2)CC1)S(=O)(=O)c1ccccn1,.,.,-11.1,.,.
Cc1ccc(S(=O)(=O)Nc2ccc3c(c2)CC(=O)N([C@H](C)CO)C[C@@H](C)[C@H](CN(C)Cc2ccccc2)O3)cc1,4.9,1.2,3.6,-0.0186,1.5
C[C@H]1CN([C@@H](C)CO)C(=O)c2cc(NC(=O)C3CCCCC3)ccc2O[C@H]1CN(C)Cc1ccncc1,97.2*,-1.1,9.7,0.0544,-1.2
N#CCc1ccc(NC(=O)CN2C(=O)c3ccccc3S2(=O)=O)cc1,-22.2,-7.8,.,.,.
CCCN1C(=O)C(O)(CC(=O)c2ccc(OC)c([N+](=O)[O-])c2)c2cc(Br)ccc21 (configuration not stated),112.9*,1.5,15.1,.,-12.4
Cc1ccc(NC(=O)c2ccc(OC(C)C(=O)Nc3ccccc3)cc2)cc1 (configuration not stated),47.5,3.5,.,.,.
C[C@@H]1CCCCO[C@@H](CN(C)S(=O)(=O)c2ccccc2)[C@@H](C)CN([C@H](C)CO)C(=O)c2cc(NS(=O)(=O)c3ccc(F)cc3)ccc2O1,41.8,27.2,205.9*,-0.263,-0.6
Fc1cc(F)c(NC(=S)N2CCOCC2)c(F)c1,-17.4,10.6,-7.3,-0.0151,1.5
Cc1ccccc1/C=N/NC(=O)c1cccc(C(=O)NO)c1,.,.,-2.1,0.477,.
C[C@H](CO)N1C[C@H](C)[C@H](CN(C)Cc2ccc3c(c2)OCO3)Oc2ccc(NC(=O)Cc3cn(C)c4ccccc34)cc2C1=O,91.6*,15.6,8.2,0.249,-1.9
CSC1=N/C(=C\c2ccccc2C)C(=O)S1,55.8,-3.9,-7.9,-0.22,3.2
SMILES,NOMO-1 viab,MITF inhib,U2OS ROS induce,YB-1 expression,PD-1 reverse act
O=C(N/N=C/c1ccc(C(F)(F)F)cc1)c1ccccn1,.,.,17.5,0.0437,.
C[C@H]1CN([C@@H](C)CO)C(=O)c2cccc(NC(=O)Nc3ccc(C(F)(F)F)cc3)c2O[C@H]1CN(C)Cc1ccc(Oc2ccccc2)cc1,75.3,-5.6,15.0,0.259,.
C[C@H]1CN([C@@H](C)CO)C(=O)Cc2cc(NS(C)(=O)=O)ccc2O[C@H]1CN(C)C(=O)Nc1cccc2ccccc12,20.0,0.1,5.1,0.0251,0.6
Cc1ccc(/C=N/n2nnnc2N)s1,.,.,-8.3,.,.
Cc1ccc(OC(=O)c2cc(S(=O)(=O)N3CCCC3)ccc2C)cc1C,.,.,4.3,.,.
On1onc2c3cc(-c4ccccc4)nc3ccc21,114.8*,40.7,-8.6,0.131,-2.9
CCc1c(C)sc(NC(=S)Nc2cc(OC)c(Cl)cc2OC)c1C(=O)OC,31.0,-9.3,.,.,.
COC(/C=C/C(OC(C)=O)C(C)OC(C)=O)C(O)C1CC=CC(=O)O1 (configuration not stated),26.8,-16.0,105.4*,0.108,-0.3
COCCOC(=O)N1C(=O)[C@@]2(c3cc(C#CC4=CCCCC4)ccc31)[C@H](C(N)=O)[C@H]1C(=O)O[C@H](c3ccccc3)[C@H](c3ccccc3)N1[C@@H]2c1ccc(O)cc1,.,.,5.7,-0.0442,.
C[C@@H]1CN([C@H](C)CO)C(=O)Cc2cc(NC(=O)Nc3ccc(C(F)(F)F)cc3)ccc2O[C@@H]1CN(C)C(=O)NC1CCCCC1,112.3*,23.1,28.6,-0.293,-1.9
C[C@H](CO)N1C[C@H](C)[C@H](CN(C)Cc2ccc(Cl)c(Cl)c2)Oc2ccc(NC(=O)CCC(F)(F)F)cc2C1=O,-5.0,-6.8,9.9,0.121,0.9
NS(=O)(=O)c1ccc(S(=O)(=O)NCCc2c[nH]c3ccccc23)cc1,.,.,-15.3,.,.
C[C@@H]1CN([C@H](C)CO)C(=O)c2cccc(NC(=O)c3ccc(-c4nccs4)cc3)c2O[C@@H]1CN(C)Cc1ccc(Oc2ccccc2)cc1,88.6*,21.2,?,-0.407,-4.9
CC(C)NC(=O)Nc1ccc2c(c1)CC(=O)N([C@H](C)CO)C[C@@H](C)[C@@H](CN(C)Cc1ccc(Oc3ccccc3)cc1)O2,55.6,20.3,129.0*,-0.155,-1.7
